Dicer processing: human Dicer pre-microRNA cleavage inhibition. Q9UPY3. cat-ELCCA pre-miR-21 Dicer processing, chemiluminescence; hits give high values. z-score at 25 µM. 6% of 47,000 active. AID 1347074; in the data active = z-score above about 3, passing the limit was not always enough;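 note: higher signal means more uncleaved substrate so more Dicer inhibition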
Numbers stand for hits; - = inactive. Shown is part of a subset that was picked to be rich in hits.

SMILES	Dicer processing
COc1ccc(CN2CCN(S(C)(=O)=O)CC2)cc1OC	-
Cc1ccc(Cc2c(C)[nH]c3[nH]n(-c4ccccc4)c(=O)c3c2=O)cc1	-
CN1CCN(C(=O)c2nn3c(C(F)(F)F)cc(-c4cccs4)nc3c2Cl)CC1	-
O=C(NCC1CCCO1)c1ccc(COc2ccc(F)cc2)o1 (centres undefined)	-
NN=C1c2cc([N+](=O)[O-])ccc2-c2ccc([N+](=O)[O-])cc21	-
Cc1nc(C(C)(C)C)[nH]c(=O)c1Cl	-
CCOc1ccc(S(=O)(=O)N2CCCN(S(=O)(=O)c3ccc(OCC)cc3)CC2)cc1	-
NC(=O)c1ccc(Nc2ncnc3nc[nH]c23)cc1	-
Cc1cc(C)nc(-n2ncc3c2CCCC3=O)n1	-
COc1ccc(-c2cn3c4ccccc4nc3n2CCCN2CCOCC2)cc1	3.6
Cc1cccc(Cl)c1/C=N/NC(=S)Nc1ccc(Cl)cc1Cl	-
C/C(=N\NC(N)=S)c1ccc(Cl)c(Cl)c1	-
Cc1c([N+](=O)[O-])c(/C=C/N(C)C)nn1C	-
C=CCn1c(SCC(C)=O)nnc1-c1ccc2ncccc2c1	-
CCOC(=O)CSc1nnc(-c2ccc(C)cc2)o1	-
Cc1ccc(/C=C2\NC(=S)NC2=O)cc1	4.7
CN(C)S(=O)(=O)Nc1ccccc1	-
O=C1CC(c2ccc(Cl)cc2)c2cc3c(cc2N1)OCO3 (centres undefined)	3.6
CCCCSc1cc2c(c([N+](=O)[O-])c1)-c1c(cc(SCCCC)cc1[N+](=O)[O-])C2=O	-
CC(C)(C)c1ccc(OCc2ccc(C(=O)O)o2)cc1	-
c1ccc(-c2nnc3c4cnn(-c5ccccc5)c4ncn23)cc1	3.06
O=S(=O)(Nc1ccccn1)c1ccc(C(F)(F)F)cc1Cl	-
COC(=O)c1cn(C(=O)c2ccco2)c2ccccc12	-
COc1ccc(/C=N/Nc2nc(-c3ccccc3)cs2)cc1	-
COc1ccc(CCNC(=S)N(C)C)cc1OC	-
SMILES	Dicer processing
O=C(O)C1CCCN(c2c(-c3ccccc3)c3cc(Cl)ccc3[nH]c2=O)C1 (centres undefined)	-
NC(=S)N/N=C\Cc1nnnn1-c1ccccc1	-
CCOC(=O)C(=CNc1nc2ccc(C(=O)OCC)cc2s1)C(=O)OCC	-
Nc1cccc2[nH]c(-c3ccccc3)nc12	3.85
O=C(NCC(c1ccccc1)c1c[nH]c2ccccc12)C(F)(F)F (centres undefined)	-
CN(C)c1nc(C(=O)O)nc(N2CCOCC2)n1	3.4
CCc1c(C)sc(NC(=O)c2cc3n(n2)C(C(F)(F)F)CC(c2ccco2)N3)c1C#N (centres undefined)	4
Cc1ccc2occ(C3Nc4ccccc4NC4=C3C(=O)CC(c3ccccc3Cl)C4)c(=O)c2c1 (centres undefined)	-
Cc1cc(C)c2c(N)c(C(=O)NNC(=S)NCc3ccccc3)sc2n1	3
Cc1ccc(C2Nc3ccccc3NC3=C2C(=O)CC(c2ccccc2)C3)cc1 (centres undefined)	-
Cc1ccc(NC(=O)CCS(=O)(=O)Cc2ccccc2)c(Br)c1	4.5
C=CCSc1ncc(-c2ccc(Cl)cc2)[nH]1	-
COc1ccc(C2CC(=O)C3=C(C2)NC(C)=C(C(=O)OC(C)C)C3c2ccccc2OC)cc1OC (centres undefined)	-
Cc1ccc(S(=O)(=O)N(c2ccccc2)C2CC(C)Nc3ccccc32)cc1 (centres undefined)	-
Nc1ccc(-c2ccc(N)c([N+](=O)[O-])c2)cc1[N+](=O)[O-]	-
Cc1cccc2[nH]c(-c3ccc(N)cc3)nc12	6.82
Cc1cc(SC(C)C(=O)O)nc2ccccc12 (centres undefined)	-
O=c1ccccn1CCOc1ccc(Cl)cc1	-
Cc1cccc(Nc2nc3nonc3nc2Nc2ccc(F)cc2)c1C	-
CSc1nc(-c2ccccc2)nc(Nc2ccc(C(F)(F)F)cc2)c1C#N	-
CSc1sc(C(=O)NC(=O)NCc2ccncc2)c(C)c1-c1ccno1	-
O=C1C=C(NC2Cc3ccccc3C2)CC(c2ccccc2)C1 (centres undefined)	-
CN(C)c1ccc(-n2nnnc2SC(c2ccccc2)c2ccccc2)cc1	-
COc1ccc(OCC(=O)NC2CCS(=O)(=O)C2)cc1 (centres undefined)	-
OCCNCC(O)Cn1c2ccccc2c2ccccc21 (centres undefined)	4.5
SMILES	Dicer processing
Cn1c(=O)[nH]c(=O)c2c1ncn2CCN(Cc1ccccc1)Cc1ccccc1	-
CC12CN3CC(C)(CN(C1)C3c1ccccc1Cl)C2 (centres undefined)	-
Cc1ccccc1CO/N=C\c1[nH]ncc1Br	-
O=C1SC(Nc2cccc(Cl)c2)C(=O)N1c1ccccc1 (centres undefined)	-
CCOC(=O)C(C#N)c1c([N+](=O)[O-])c(=O)n2c3c(cccc13)CCC2 (centres undefined)	-
COC(=O)Nc1ccc(S(=O)(=O)N2CCCc3ccccc32)cc1	-
COc1ccc(C2CC(=O)C3=C(C2)Nc2ccccc2NC3c2ccc(OC)cc2OC)cc1 (centres undefined)	3.02
CCSCCOC(=O)C1=C(C)NC2=C(C(=O)CC(c3cccs3)C2)C1c1ccc(O)c(OC)c1 (centres undefined)	5.4
Cc1ccsc1CNC(=O)Nc1ccc(OCc2ccccc2)cc1	-
C=CCOC(=O)C1=C(C)NC2=C(C(=O)CC(C)(C)C2)C1c1ccc(OC)c(Br)c1 (centres undefined)	-
CCCc1c(C(=O)OCC)cnn1-c1ccc(Cl)cc1	-
S=C(N/N=C/c1ccccc1)Nc1ccccc1	-
CCOC(=O)c1cnc(N2CCOCC2)nc1N	-
Cc1ccc(/C=C/c2onc(C)c2[N+](=O)[O-])o1	-
C=CCOc1ccc(/C(O)=C2/C(=O)C(=O)N(CC3CCCO3)C23C(=O)N(C)c2ccccc23)cc1 (centres undefined)	-
CC(C)CC(NC(=O)Cc1ccsc1)C(=O)N/N=C/c1c(F)cccc1Cl (centres undefined)	-
CCOC(=O)Cc1n[nH]c(=O)[nH]c1=O	-
Cc1ccc(S(=O)(=O)Nc2cc(Cl)c(O)c3ncccc23)cc1	8.6
O=C(NCC(O)c1ccccc1)Nc1ccc(F)cc1 (centres undefined)	-
C=CCn1c(-c2cccs2)nc2ccccc21	-
O=C1CC(c2ccccc2)C(=O)N1c1cc(Cl)cc(Cl)c1 (centres undefined)	5.33
COCCCC/C(=N\OCCN)c1ccc(C(F)(F)F)cc1	-
CC(=O)Oc1ccc2oc(=O)sc2c1	-
COc1ccc(Oc2ccc(C(F)(F)F)cc2N2C(=O)c3nccnc3C2=O)cc1	-
Cc1ccc(C)c(NC(=O)/C=C/C(=O)O)c1	-
SMILES	Dicer processing
O=C(Nc1nc2ccccc2n1CCN1CCOCC1)C1CCCCC1	-
CCCCN1CN=C(Nc2nc(C)c3cc(OCC)ccc3n2)NC1	-
CCCCN1CC(C(=O)OCC)=C(O)C1=O	-
CCCc1ccc(CC2(CC(=O)OCC)C(=O)c3ccccc3C2=O)cc1	-
N#CC1(c2ccc(Cl)cc2)CCCCC1	-
C(=N\Nc1nc2ccccc2s1)/c1ccco1	3.8
COC(=O)c1ccc(C(F)(F)C(F)(F)c2ccc(C(=O)OC)cc2)cc1	-
CC(C)(C)NC(=S)Nc1cc(C(F)(F)F)cc(C(F)(F)F)c1	-
COc1cccc(-n2c(/C=C/c3cn(C)c4ccccc34)nc3ccccc3c2=O)c1	-
COc1cc(NC2=NS(=O)(=O)c3ccccc32)c(OC)cc1Cl	-
O=C(Nc1nnc(CCSc2ccc3ccccc3c2)s1)c1ccco1	-
O=C1C2C3c4ccccc4C(c4ccccc43)C2C(=O)N1c1ccc(F)cc1 (centres undefined)	-
O=C1SC(Nc2cccc(F)c2)C(=O)N1c1ccccc1 (centres undefined)	7.29
COc1ccc(Oc2c(C(F)(F)F)oc3c(CN4CCCC4)c(O)ccc3c2=O)cc1	-
c1ccc(-c2nc3c4ccccc4ccn3c2CN2CCOCC2)cc1	-
Cc1ccnc(NS(=O)(=O)c2ccccc2)c1	-
CC(C)c1ccc(N(CCc2ccccn2)C(=O)C(C)(C)C)cc1	-

High-throughput results: PubChem BioAssay, Center for Chemical Genomics, University of Michigan
